ChEMBL document CHEMBL2218924, “A broad activity screen in support of a chemogenomic map for kinase signalling research and drug discovery” (Biochem J, 2013)

molecular target: Ribosomal protein S6 kinase alpha-2 (Homo sapiens) (UniProt Q15349); details: at 10 µM
Sequence (Q15349 whole entry): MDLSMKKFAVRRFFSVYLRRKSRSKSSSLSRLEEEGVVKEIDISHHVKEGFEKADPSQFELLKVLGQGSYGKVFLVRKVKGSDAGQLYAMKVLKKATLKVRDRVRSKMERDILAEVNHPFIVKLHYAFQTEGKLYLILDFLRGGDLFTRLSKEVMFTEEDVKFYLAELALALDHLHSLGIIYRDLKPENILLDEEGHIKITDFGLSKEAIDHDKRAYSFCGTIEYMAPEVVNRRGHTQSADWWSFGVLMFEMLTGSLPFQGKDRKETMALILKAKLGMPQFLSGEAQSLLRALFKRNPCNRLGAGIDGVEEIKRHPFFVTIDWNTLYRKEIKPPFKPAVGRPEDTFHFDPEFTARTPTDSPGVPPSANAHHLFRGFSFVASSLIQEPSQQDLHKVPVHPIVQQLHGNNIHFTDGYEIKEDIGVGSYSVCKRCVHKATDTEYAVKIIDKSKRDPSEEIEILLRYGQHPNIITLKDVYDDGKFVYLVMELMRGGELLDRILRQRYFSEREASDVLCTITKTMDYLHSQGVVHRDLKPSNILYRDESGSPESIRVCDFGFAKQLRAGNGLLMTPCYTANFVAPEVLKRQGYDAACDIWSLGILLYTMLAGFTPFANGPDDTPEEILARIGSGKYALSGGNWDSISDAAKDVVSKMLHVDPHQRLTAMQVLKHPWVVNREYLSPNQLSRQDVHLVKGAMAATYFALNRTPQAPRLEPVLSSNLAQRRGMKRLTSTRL

Compound | residual activity [%]
CCOC(=O)c1c(C)[nH]c(/C=C2\C(=O)Nc3ccccc32)c1C | 77
Nc1nccc(-c2c(-c3ccc(F)cc3)ncn2C2CCNCC2)n1 | 50
O=C1Nc2ccccc2/C1=C\c1c(Cl)[nH]c2ccccc12 | 44
CCN1/C(=C/C(C)=O)Sc2ccc(OC)cc21 | 57
Cn1sc(=O)n(Cc2ccccc2)c1=O | 97
COc1cc2ncnc(Nc3cccc(Cl)c3)c2cc1OC | 47
Nc1ncnc2c1cnn2-c1ccccc1 | 84
CN([C@@H](Cc1ccc(OS(=O)(=O)c2cccc3cnccc23)cc1)C(=O)N1CCN(c2ccccc2)CC1)S(=O)(=O)c1cccc2cnccc12 | 99
CC(C)(C)c1nc2c3ccc(F)cc3c3c(=O)[nH]ccc3c2[nH]1 | 7
O=C1Cc2c([nH]c3ccc([N+](=O)[O-])cc23)-c2ccccc2N1 | 22
O=C1Cc2c([nH]c3ccc(Br)cc23)-c2ccccc2N1 | 9
CCCCc1c(-c2ccc(O)cc2)[nH]c2nccnc12 | 44
CCOc1nc(NC(=O)Cc2cc(OC)ccc2OC)cc(N)c1C#N | 71
NCCNc1ncc(C(N)=O)c(Nc2cccc(C(F)(F)F)c2)n1 | 29
